Records with an inconclusive call do not appear. Active and inactive are the calls of the source. Unless noted, the call rests on the fitted dose curve; in most records, active means well fitted curve in the direction sought with a large enough effect in the repeat runs; inconclusive means weak or mixed curves; inactive means no such curve, though single readings can be large; an effect the other way counts as inactive or inconclusive.
Assays:
[1] = qHTS RealTime-Glo MT Cell Viability Assay in HEK293 cells - 0 hour (AID 1224880); further: top concentration of the series differs between compounds; nearly all actives have a fitted effect of over 45% in size
Outline: (§1)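 Kinetic, non-lysing viability readout. Seed HEK293 (600/well) with reagent, incubate 5 h at 37 C/5% CO2, pin 23 nL compound in DMSO, incubate at 37 C, read luminescence at 0, 8, 16, 24, 32, 40 h.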

[2] = A CellTox Green Cytotoxicity Assay to monitor cytotoxicity in HEK293 cells - 32 hour (AID 1224881); further: nearly all actives have a fitted effect of over 40% in size
Outline: (§2)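 Real-time, in one plate: 600 HEK293 cells/well with dead-cell DNA dye, pinned compound after 5 h, 37 C incubation over 40 h; viable cells give no appreciable fluorescence.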

[3] = A CellTox Green Cytotoxicity Assay to monitor cytotoxicity in HepG2 cells - 0 hour (AID 1224882); further: nearly all actives have a fitted effect of over 35% in size
Outline: (§3)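 Cytotoxicity was tracked as dead-cell DNA fluorescence in HepG2 cells treated with test compounds at 37 C; each time-point value comes from one kinetic series spanning 0, 8, 16, 24, 32 and 40 h.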

[4] = A CellTox Green Cytotoxicity Assay to monitor cytotoxicity in HepG2 cells - 32 hour (AID 1224883); further: nearly all actives have a fitted effect of over 50% in size
Outline: as §3

[5] = A CellTox Green Cytotoxicity Assay to monitor cytotoxicity in HEK293 cells - 8 hour (AID 1224884); further: nearly all actives have a fitted effect of over 35% in size
Outline: as §2

[6] = qHTS RealTime-Glo MT Cell Viability Assay in HepG2 cells - 16 hour (AID 1224885); further: nearly all actives have a fitted effect of over 50% in size
Outline: (§4)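 Luminescence read-out: viable HepG2 cells reduce a prosubstrate to a NanoLuc substrate, giving a signal proportional to live cell number. Reads taken at 0, 8, 16, 24, 32 and 40 h of compound exposure at 37 C.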

[7] = qHTS RealTime-Glo MT Cell Viability Assay in HEK293 cells - 8 hour (AID 1224887); further: top concentration of the series differs between compounds; nearly all actives have a fitted effect of over 50% in size
Outline: as §1

[8] = A CellTox Green Cytotoxicity Assay to monitor cytotoxicity in HEK293 cells - 16 hour (AID 1224888); further: nearly all actives have a fitted effect of over 35% in size
Outline: as §2

[9] = qHTS RealTime-Glo MT Cell Viability Assay in HepG2 cells - 0 hour (AID 1224889); further: nearly all actives have a fitted effect of over 50% in size
Outline: as §4

[10] = A CellTox Green Cytotoxicity Assay to monitor cytotoxicity in HepG2 cells - 8 hour (AID 1224890); further: nearly all actives have a fitted effect of over 45% in size
Outline: as §3

[11] = qHTS assay to identify small molecule antagonists of the estrogen receptor alpha (ER-alpha) signaling pathway using the BG1 cell line in the presence of 0.1 nM 17-beta-estradiol - cell viability counter screen (AID 1259241); further: nearly all actives have a fitted effect of over 40% in size
Outline: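 Measures cytotoxicity alongside the ER-alpha antagonist readout: VM7Luc4E2 cells, charcoal-stripped serum, 0.1 nM 17beta-estradiol final, 22 hr compound incubation at 37C, CellTiter-Fluor fluorescence.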

[12] = qHTS assay to identify small molecule antagonists of the androgen receptor (AR) signaling pathway using the MDA cell line in the presence of 0.5 nM R1881 - cell viability counter screen (AID 1259242); further: nearly all actives have a fitted effect of over 45% in size
Outline: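 Cells seeded at 3,000/well and allowed 5 hr at 37C, 0% CO2 before compound transfer and R1881 (0.5 nM final) addition; 16 hr later, live-cell protease fluorescence indicated cytotoxicity.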

[13] = target: Estrogen receptor (Homo sapiens) (UniProt P03372); assay: qHTS assay to identify small molecule antagonists of the estrogen receptor alpha (ER-alpha) signaling pathway using the BG1 cell line in the presence of 0.1 nM 17-beta-estradiol (AID 1259244); further: nearly all actives have a fitted effect of over 50% in size
Outline: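 Luciferase signal from VM7Luc4E2 ERE-reporter cells, co-dosed with test compound and 0.1 nM final 17beta-estradiol for 22 h, read with ONE-Glo.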

[14] = qHTS assay to identify small molecule phospholipidosis (PLD) inducers (AID 1259344; active means well fitted curve in the direction sought with a large enough effect; an effect the other way counts as inactive or inconclusive)
Outline: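 After 4 h attachment on collagen I, HepG2 cells were dosed with compound alongside LipidTOX Red, kept 24 h at 37 C, fixed, and imaged for lamellar phospholipid pits.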

[15] = qHTS assay to identify small molecule HDAC inhibitors (AID 1259364);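 further: wild-type HCT-116 cells with endogenous class I/II HDAC activity; top concentration of the series differs between compounds; nearly all actives have a fitted effect of over 45% in size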
Outline: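 HCT-116 wt cells, 1,500/well, overnight attach. Compounds (DMSO) 2 h, 37 °C. HDAC-Glo I/II, 30 min RT. Luminescence.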

[16] = qHTS assay to identify small molecule HDAC inhibitors - cell viability counter screen (AID 1259365)
Outline: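 Following a 2hr exposure of overnight-plated wild-type HCT-116 cells to DMSO-delivered compounds, CellTiter-Glo was added and luminescence recorded after 30min at room temperature.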

[17] = qHTS assay to identify small molecule agonists of the sonic hedgehog signaling (Shh) pathway - cell viability counter screen (AID 1259366); further: nearly all actives have a fitted effect of over 50% in size
Outline: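 After a 4hr attachment at 37C, NIH/3T3 cells bearing an integrated Gli1-driven luciferase reporter were dosed with compounds. Treatment lasted 24hr, with the final hour including CellTiter-Fluor for a fluorescence viability measurement.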

[18] = qHTS assay to identify small molecule antagonists of the sonic hedgehog signaling (Shh) pathway - cell viability counter screen (AID 1259367); further: nearly all actives have a fitted effect of over 55% in size
Outline: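 Conditioned medium drove Shh signaling in 3T3 Gli1-Luc cells exposed to compounds at 37C and 5% CO2. Viability was determined from CellTiter-Fluor fluorescence, with reagent incubated 1 hr after 23 hr of treatment.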

[19] = target: Androgen receptor (Homo sapiens) (UniProt P10275); assay: qHTS assay to identify small molecule antagonists of the androgen receptor (AR) signaling pathway using the MDA cell line in the presence of 0.5 nM R1881 (AID 1259243); further: nearly all actives have a fitted effect of over 50% in size
Outline: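 Luminescence from an AR/GR-responsive MMTV-luciferase construct in MDA-kb2 breast carcinoma cells, read 30 min after ONE-Glo, following 16 hr co-treatment with compounds and 0.5 nM R1881.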

[20] = qHTS RealTime-Glo MT Cell Viability Assay in HEK293 cells - 24 hour (AID 1224886)
Outline: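 Nonlytic real-time viability readout: viable cells convert prosubstrate to NanoLuc substrate, giving luminescence proportional to live cell number. HEK293, 600 cells/well, compound added after 5 h, continuous culture at 37 C.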

Measured: Potency

Chain of Estrogen receptor (Homo sapiens) (P03372 whole entry, looked up): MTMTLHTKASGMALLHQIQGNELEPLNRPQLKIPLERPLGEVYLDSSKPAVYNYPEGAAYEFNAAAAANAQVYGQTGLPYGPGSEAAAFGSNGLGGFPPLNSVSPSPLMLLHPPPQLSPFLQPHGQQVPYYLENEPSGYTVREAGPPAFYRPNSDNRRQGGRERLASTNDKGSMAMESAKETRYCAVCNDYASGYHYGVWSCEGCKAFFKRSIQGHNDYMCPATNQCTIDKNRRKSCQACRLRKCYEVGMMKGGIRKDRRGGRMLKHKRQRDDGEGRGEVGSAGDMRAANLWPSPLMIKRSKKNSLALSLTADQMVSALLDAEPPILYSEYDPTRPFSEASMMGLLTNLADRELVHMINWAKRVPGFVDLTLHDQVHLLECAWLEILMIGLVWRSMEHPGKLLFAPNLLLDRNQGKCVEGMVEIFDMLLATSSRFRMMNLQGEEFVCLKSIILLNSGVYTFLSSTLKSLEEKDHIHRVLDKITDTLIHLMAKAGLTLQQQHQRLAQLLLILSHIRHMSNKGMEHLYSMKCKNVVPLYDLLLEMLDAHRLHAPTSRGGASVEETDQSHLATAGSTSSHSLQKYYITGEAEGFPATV
Chain of Androgen receptor (Homo sapiens) (P10275 whole entry, looked up): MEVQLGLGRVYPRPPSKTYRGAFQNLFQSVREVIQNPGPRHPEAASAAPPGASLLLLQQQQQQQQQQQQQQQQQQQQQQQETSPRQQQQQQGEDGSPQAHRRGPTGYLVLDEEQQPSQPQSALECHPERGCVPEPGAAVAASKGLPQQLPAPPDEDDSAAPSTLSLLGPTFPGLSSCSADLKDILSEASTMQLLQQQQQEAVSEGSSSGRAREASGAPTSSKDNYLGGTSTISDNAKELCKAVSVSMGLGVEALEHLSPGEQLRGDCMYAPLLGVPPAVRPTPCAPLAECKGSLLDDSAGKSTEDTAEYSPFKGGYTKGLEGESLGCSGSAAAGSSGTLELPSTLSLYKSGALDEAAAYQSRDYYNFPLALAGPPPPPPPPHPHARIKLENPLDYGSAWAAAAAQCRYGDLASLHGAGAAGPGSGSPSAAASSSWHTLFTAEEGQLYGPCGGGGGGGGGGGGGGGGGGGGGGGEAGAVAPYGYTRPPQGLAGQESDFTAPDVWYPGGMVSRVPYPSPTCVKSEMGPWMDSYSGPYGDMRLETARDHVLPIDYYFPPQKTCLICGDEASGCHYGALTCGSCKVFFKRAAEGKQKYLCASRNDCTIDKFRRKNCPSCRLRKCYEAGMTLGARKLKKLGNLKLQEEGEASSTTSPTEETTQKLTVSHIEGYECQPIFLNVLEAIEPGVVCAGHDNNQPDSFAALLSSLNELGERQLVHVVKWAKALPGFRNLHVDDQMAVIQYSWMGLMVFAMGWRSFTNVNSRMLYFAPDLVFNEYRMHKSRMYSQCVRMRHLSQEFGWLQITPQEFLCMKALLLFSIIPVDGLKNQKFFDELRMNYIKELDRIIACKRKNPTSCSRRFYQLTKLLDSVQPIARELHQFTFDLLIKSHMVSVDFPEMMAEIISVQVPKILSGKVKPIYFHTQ

Cc1ccc(Nc2c(F)cccc2Cl)c(CC(=O)O)c1
not listed: [19] | [20]
inactive: all other assays above

O=C(C(=O)c1ccco1)c1ccco1
not listed: [7] | [13] | [14] | [20]
inactive: all other assays above

CC(=O)C(=O)CC(C)C
not listed: [7] | [14] | [19]
inactive: all other assays above

CCC(=O)OCc1ccc(OC)cc1
not listed: [13] | [14] | [18] | [19] | [20]
inactive: all other assays above

COc1ccc(N)c([N+](=O)[O-])c1
not listed: [7] | [13] | [14] | [15] | [18] | [19]
inactive: all other assays above

COC1CCC=CO1 (stereo not given)
not listed: [14] | [19] | [20]
inactive: all other assays above

Cc1ccccc1S(N)(=O)=O
not listed: [13] | [14] | [19] | [20]
inactive: all other assays above

CC(C)C1CCC(C(=O)N[C@H](Cc2ccccc2)C(=O)O)CC1 (stereo not given in full)
not listed: [7] | [13] | [19]
inactive: all other assays above
